Source: PubChem (National Center for Advancing Translational Sciences (NCATS))
G9a block – inhibitors of human histone lysine methyltransferase G9a. Q96KQ7. G9a H3K9 monomethylation, AlphaScreen, 2 h. Potency, µM (top dose mostly 102 µM), inactives show top-dose activity, negative = inhibition, actives largely listed as inhibitors. 350,000 tested, 8.8% active. AID 504332; further: on the % scale 0 is the no-effect control and ±100 the full control effect; nearly all actives have a fitted effect of over 75% in size
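Signal arises when biotinylated H3K9 peptide, once monomethylated, bridges streptavidin donor and antibody-captured acceptor beads. Enzyme at 20 nM was preincubated 15 min with test compounds; peptide 500 nM and SAM 20 uM then reacted for 2 h.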
BAZ2B block – blocks human BAZ2B; AlphaScreen BAZ2B-H3K14Ac peptide displacement; Potency, µM (titrated, usually from 114 µM), for the others: at the top dose activity change, negative = inhibition, actives largely listed as inhibitors; 360,000 tested, 4.4% active; further: on the % scale 0 is the no-effect control and ±100 the full control effect; nearly all actives have a fitted effect of over 60% in size
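Compounds, titrated to a top concentration of 110 uM, were incubated 30 min at room temperature with preformed BAZ2B/acetyl-K14 H3 peptide complex (50 nM each). Proximity signal was measured by AlphaScreen after 20 min with beads.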
JMJD2A Tudor inh – JMJD2A Tudor domain (human) inhibition | AlphaScreen JMJD2A-Tudor / H3K4me3 peptide binding | Potency, µM (titrated, usually from 114 µM), for the others: at the highest dose activity change, negative = inhibition, most hits filed as inhibitors | 390,000 tested, 4.4% active; further: on the % scale 0 is the no-effect control and ±100 the full control effect; nearly all actives have a fitted effect of over 50% in size
Sfp inh – blocks B. subtilis Sfp PPTase activity; Potency, µM, for inactives: largest response in the series, negative = inhibition, hits mostly inhibitors; Q9F4F7; 310,000 tested, 3.5% active; AID 1490; Biochemical Sfp PPTase activity, qHTS;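 further: the enzyme is Sfp with the accession as filed and its product quenches rhodamine fluorescence; 0% = enzyme reaction without inhibitor and -100% = no enzyme wells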
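Buffer: 50 mM Hepes-Na pH 7.6, 10 mM MgCl2, 0.01% Nonidet P-40, 0.01% BSA. Enzyme 15 nM, pre-exposed to compound 15 min; substrates then added and fluorescence change tracked over 30 min.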
HP1b binding inh – inhibitors of HP1-beta chromodomain binding to methylated histone tails | Potency, µM (highest dose often 114 µM), inactives show at the highest dose activity change, negative = inhibition, hits mostly inhibitors | AlphaScreen HP1-beta / biotin-H3K9me3 peptide binding | AID 540317 | P83916 | 390,000 tested, 0.56% active; further: nearly all actives have a fitted effect of over 70% in size
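HP1-beta protein (50 nM final) preincubated 30 min at room temperature with biotinylated H3(1-18)K9me3 peptide (50 nM) in PBS pH 7.4, 0.01% Tween-20, then compound added for 30 min. AlphaScreen streptavidin donor/nickel chelate acceptor beads (10 ug/mL final), 30 min dark, luminescence read.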
Active calls of the source: *; u = inconclusive; x = no result given; ! = not active in a repeat; [ ] = remark or other dose. Only some compounds are listed: those with a hit (about 12% of all), similar ones and a draw of the others. The call rests on the fitted dose curve; in most records, active means well fitted curve in the direction sought with a large enough effect; inconclusive means small, poorly fitted or top-dose-only effect, or another doubt; inactive means no such curve, though single readings can be large; an effect the other way counts as inactive or inconclusive. Potency means the concentration at half of the fitted maximal effect.

SMILES | G9a block | BAZ2B block | JMJD2A Tudor inh | Sfp inh | HP1b binding inh
CC(N)C(O)c1cccc(O)c1 (centres undefined) | -24%[2.33 µM] | x | x | 11% | x
CCCCn1c(N)c(N(C)C(=O)c2c(C)nn(-c3ccccc3)c2C)c(=O)[nH]c1=O | x | x | -21% | x | 38%
CN(C)c1ccc(CN(C(=O)/C=C/c2ccco2)C2CCS(=O)(=O)C2)cc1 (centres undefined) | x | u | u | -2% | -12%
CC(=O)Nc1cccc(NC(=O)C(=O)NCCc2sc(-c3ccccc3)nc2C)c1 | 12%[59 µM] | 5% | -9% | x | 7%[57 µM]
Cc1nc(S/C(=C\c2ccc(OCc3ccccc3Cl)cc2)C(=O)O)n[nH]1 | -8%[0.0925 µM] | 15% | -16% | 4% | 41%
Nc1nc(CN2CCN(c3ccc(F)cc3)CC2)nc(N2CCCc3ccccc32)n1 | 40µM* | -64% | 50µM* | 4% | -9%
CCCc1ccc(S(=O)(=O)N2CCC(c3nnc(-c4cccc(C)c4)o3)CC2)cc1 | 8.9µM* | -2% | -16% | x | 27%
C=CCc1c(C)nc(C)nc1N/N=C/c1ccc([N+](=O)[O-])cc1 | u | -25% | -12% | -20% | 17%
CN1C(=O)C2(Oc3ccccc3C3CC(c4ccccc4)=NN32)c2ccccc21 (centres undefined) | u | -33% | u | -14% | 17%
Cc1nc(C)c(-c2csc(Nc3ccc(F)cc3)n2)s1 | 20µM* | u | u | -31% | u
CCCOc1ccc(C(=O)NC(=S)Nc2nc3ccc(C)cc3s2)cc1 | 16% | -4%[57.1 µM] | x | 22% | x
CCC(=O)Nc1ccc(N2CCN(Cc3ccccc3)CC2)cc1 | 50µM* | -6% | -16%[11.4 µM] | 12% | 26%
COC(=O)C1=C(C)N(Cc2ccccc2)C(=NCCCCO)N[C@H]1c1ccccc1 | 79µM*! | u | u | 6% | 12%
COc1ccc(NC2CCCN(C(=O)CCC(=O)c3ccc(F)cc3)C2)cc1 (centres undefined) | x | 40µM* | u | 10% | -34%
COc1ccc(-n2nc([N+](=O)[O-])c(=NCCC3=CCCCC3)n2O)cc1 | 32µM* | 20µM* | 40µM* | -6% | 45µM*
COc1ccc(C2(C(=O)c3ccccc3)C(=O)c3ccccc3C2=O)cc1 | x | 22µM* | 35µM* | 45µM* | u
COc1cccc2c1Oc1ncccc1N(C(=O)CCC(=O)NCc1ccc(F)cc1)C2 | 34% | -15% | 4% | 12% | 25%
NC(=O)c1cc([N+](=O)[O-])ccc1NCCc1ccccc1 | 10% | -33% | -20% | 0% | 3%
COc1cccc(CNS(=O)(=O)c2ccc(S(=O)(=O)NC3CC3)cc2)c1 | 19% | 4% | 5% | 11% | 26%
COc1ccc(OC)c(S(=O)(=O)Nc2cccc(-c3ccc(N4CCCCCC4)nn3)c2)c1 | 21% | -19% | -31% | 8% | 2%[57 µM]
CCN(CC)c1cc(C)c2cc(NC(=O)c3ccc(Br)o3)ccc2n1 | 56µM* | u | u | u | -26%
COc1ccc(NC(=O)Nc2cccs2)cn1 | 35µM* | -37% | -35% | 56µM* | 9%
Cn1c2ccccc2c(=O)c2cc(NCCCN3CCOCC3)ccc21 | x | x | -13% | x | 18%
CCNC(=O)c1ccc2c(c1)nc1n2CCCCC1 | 0%[59 µM] | 12% | 1% | x | 26%[57 µM]
CC#CC(=O)NC1CCCN(C2Cc3ccccc3C2)C1 (centres undefined) | u | -1% | -11% | 24% | 32%
SMILES | G9a block | BAZ2B block | JMJD2A Tudor inh | Sfp inh | HP1b binding inh
Cc1ccccc1-c1cncnc1N(C)Cc1ccco1 | x | x | x | 50µM* | x
COc1ccc(NC(=O)c2c(NCc3cccs3)sc3c2CCCC3)cc1 | 14µM* | -36% | u | x | -4%
O=C(c1cccc(Cl)c1)N1CCN(S(=O)(=O)c2ccc(Cl)s2)CC1 | -3%[59 µM] | 5% | 1% | x | 56%
COc1ccc(N2CCN(CCNS(=O)(=O)c3ccc(C)cc3)CC2)cc1 | 50µM* | -16% | -32% | 18% | -29%
Cc1cc(NC(=O)c2cccc(S(=O)(=O)N3CCCCCC3)c2)n(-c2ccccn2)n1 | 12%[59 µM] | 15% | u | 7% | 19%
CCSc1nnc2n1C(C)(C)Cc1ccccc1-2 | -45%[59 µM] | -7% | -4% | 1% | 37%
Cc1nn(Cc2ccc(C(=O)NC(C)(C)C)o2)c(C)c1Br | u | -5% | -5% | 56µM* | 45%
COc1ccc(OC)c2sc(N3CCN(C(=O)c4ccc([N+](=O)[O-])s4)CC3)nc12 | 35µM* | u | u | x | -11%
Cc1c(NC(=S)N/C(=N/S(=O)(=O)c2ccc(Cl)cc2)c2ccccc2)c(=O)n(-c2ccccc2)n1C | u | 26% | 3% | 35µM* | 11%
O=C(O)c1c2c(nc3ccc(S(=O)(=O)N4CCC(C(=O)NC5CCCCCC5)CC4)cc13)CCCC2 | 40µM* | 50µM* | u | 1% | 4%
COc1ccc(CCN(Cc2ccc(C(C)C)cc2)S(=O)(=O)c2ccc(S(=O)(=O)N(C)C)cc2)cc1OC | -10%[59 µM] | 9% | -5% | 7% | 14%
O=C(Nc1ccncc1)c1ccc(Cl)c(S(=O)(=O)N2CCc3ccccc32)c1 | u | 50µM* | u | x | -17%
COc1cc(/C=C2/C(=O)NN(c3ccc(Cl)cc3)C2=O)cc(Br)c1O | x | 45µM* | 40µM* | -20% | u
CCc1nnc(-n2nc(C)cc2-c2ccccc2)n1N | -5%[59 µM] | 2% | u | 5% | 21%
